Measured values as given in PubChem BioAssay (NCI).
Compounds without any hit were thinned out: in the full panel of roughly 79,000, 15% have a hit. Activity calls are given as the source filed them. No stated cut-off is given here; in the data, active means growth inhibition above about 70%; inactive means the rest.

Columns and labels:
[1] = NCI Yeast Anticancer Drug Screen. Data for the rad52 strain (AID 147);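 further: 0% = growth of vehicle-treated control cultures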; conditions: S. cerevisiae rad52 mutant growth inhibition, active compounds read high
How it was run: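 Yeast strain carrying a DNA damage repair alteration was exposed to test compounds. Growth inhibition was measured relative to vehicle-treated controls.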

[2] = NCI Yeast Anticancer Drug Screen. Data for the wt1 strain (AID 149);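 further: 0% = growth of vehicle-treated wt1 cultures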; conditions: S. cerevisiae wt1 strain (SPY 50644) growth inhibition, active compounds read high
How it was run: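 wt1 yeast, compound-treated; % growth inhibition vs vehicle control.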

[3] = NCI Yeast Anticancer Drug Screen. Data for the rad50EPP+ strain (AID 151);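 further: 0% = growth of vehicle-treated control cultures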; conditions: S. cerevisiae rad50 mutant strain, active compounds read high
How it was run: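 Yeast strain carrying rad50 alteration (rad50EPP+) exposed to compounds; growth inhibition measured relative to vehicle-treated controls.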

[4] = NCI Yeast Anticancer Drug Screen. Data for the mgt1 strain (AID 153); conditions: S. cerevisiae mgt1 mutant growth inhibition, active compounds read high
How it was run: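 Yeast mgt1 strain (DNA repair/cell-cycle alteration panel) exposed to compounds; growth inhibition measured relative to vehicle-treated controls.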

[5] = NCI Yeast Anticancer Drug Screen. Data for the rad50 strain (AID 155);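 further: 0% = growth of vehicle-only cultures of the same strain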; conditions: S. cerevisiae rad50 strain growth inhibition, active compounds read high
How it was run: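 Genetically altered yeast (DNA repair pathway); compound treatment; growth inhibition vs vehicle ctrl.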

[6] = NCI Yeast Anticancer Drug Screen. Data for the mec2-1 strain (AID 157); conditions: S. cerevisiae mec2-1 strain, active compounds read high
How it was run: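 mec2-1 yeast strain, carrying an alteration in DNA damage repair or cell cycle control, was exposed to compounds; growth inhibition was measured relative to vehicle-treated controls.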

[7] = NCI Yeast Anticancer Drug Screen. Data for the rad14 strain (AID 159);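 further: 0% = growth of vehicle-treated control cultures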; conditions: S. cerevisiae rad14 strain growth inhibition, active compounds read high
How it was run: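 Test compounds were applied to a repair-deficient yeast strain. Its growth was then compared with that of cultures given vehicle alone, and inhibition was expressed relative to those controls.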

[8] = NCI Yeast Anticancer Drug Screen. Data for the sgs1 mgt1 strain (AID 161);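 further: 0% = growth of cultures given vehicle only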; conditions: S. cerevisiae sgs1 mgt1 strain, active compounds read high
How it was run: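 Compounds are added to genetically altered yeast, and growth is compared with cultures given vehicle alone to give percent inhibition.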

[9] = NCI Yeast Anticancer Drug Screen. Data for the CLN2oe strain (AID 163);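 further: 0% = growth of vehicle-only control cultures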; conditions: S. cerevisiae CLN2oe strain, active compounds read high
How it was run: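 Yeast cells carrying a defined cell-cycle control alteration were exposed to test compounds. Growth inhibition was scored against vehicle-treated control cultures.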

[10] = NCI Yeast Anticancer Drug Screen. Data for the cln2 rad14 strain (AID 165);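 further: 0% = growth equal to vehicle treated cultures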; conditions: S. cerevisiae cln2 rad14 strain, active compounds read high
How it was run: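 Yeast carrying cln2 and rad14 alterations (cell cycle control and DNA damage repair) were exposed to compounds. Growth inhibition was measured against vehicle-treated controls.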

[11] = NCI Yeast Anticancer Drug Screen. Data for the bub3 strain (AID 167); conditions: S. cerevisiae bub3 mutant strain, active compounds read high
How it was run: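 Yeast carrying a defined mutation is treated with each compound, and growth is compared with that of vehicle-exposed cells to give inhibition.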

[12] = NCI Yeast Anticancer Drug Screen. Data for the wt2 strain (AID 169);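 further: 0% = growth of vehicle-treated yeast cultures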; conditions: S. cerevisiae wt2 strain growth inhibition, active compounds read high
How it was run: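 Yeast cells were exposed to test compounds, and growth inhibition was measured relative to vehicle-treated controls.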

[13] = NCI Yeast Anticancer Drug Screen. Data for the mlh1 strain (AID 171);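 further: 0% = growth of vehicle-treated control cultures of the same strain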; conditions: S. cerevisiae mlh1 strain growth inhibition, active compounds read high
How it was run: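 Yeast carrying a defined genetic alteration in DNA damage repair or cell cycle control were exposed to test compounds. Growth inhibition was measured relative to vehicle-treated controls.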

[14] = NCI Yeast Anticancer Drug Screen. Data for the sgs1 strain (AID 173);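 further: 0% = growth of vehicle-only control cultures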; conditions: S. cerevisiae sgs1 mutant, active compounds read high
How it was run: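 Yeast mutant strains carrying defined defects in DNA damage repair or cell cycle control were exposed to test compounds. Growth inhibition was scored against vehicle-treated controls.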

[15] = NCI Yeast Anticancer Drug Screen. Data for the mlh1 rad18 strain (AID 175); conditions: S. cerevisiae mlh1 rad18 strain growth inhibition, active compounds read high
How it was run: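 Growth inhibition of the yeast strain was measured after compound exposure and expressed relative to vehicle-treated controls. The strain carries defined defects in DNA damage repair.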

[16] = NCI Yeast Anticancer Drug Screen. Data for the rad18 strain (AID 177); conditions: S. cerevisiae rad18 mutant growth inhibition, active compounds read high
How it was run: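 Yeast carrying a defined DNA damage repair alteration were exposed to compounds. Growth inhibition was expressed relative to vehicle-treated controls.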

[17] = at 5.0 µM (retest, dose inferred, filed as 0.5)
[18] = at 50.0 µM (retest, dose inferred, filed as 5.0)

Measured: growth inhibition

O=S1(=O)CCC2=CC(C(F)(F)F)=CC(C(F)(F)F)=CN21
inactive: [1]; at 1.2 µM 26% | [1]; at 3.7 µM 42% | [2]; at 1.2 µM 2% | [2]; at 3.7 µM 29% | [2]; at 11.0 µM 53% | [3]; at 1.2 µM 2% | [3]; at 3.7 µM 16% | [3]; at 11.0 µM 24% | [3]; at 33.0 µM 38% | [4]; at 1.2 µM 15% | [4]; at 3.7 µM 27% | [4]; at 11.0 µM 55% | [5]; at 1.2 µM 61% | [5]; [17] 38% | [6]; at 1.2 µM 52% | [6]; at 3.7 µM 61% | [6]; [17] 66% | [7]; at 1.2 µM 25% | [7]; at 3.7 µM 38% | [7]; at 11.0 µM 67% | [8]; [17] 59% | [9]; at 1.2 µM 25% | [9]; at 3.7 µM 22% | [9]; at 11.0 µM 40% | [9]; at 33.0 µM 68% | [10]; [17] 13% | [11]; at 1.2 µM 26% | [11]; at 3.7 µM 52% | [11]; [17] 57% | [12]; at 1.2 µM 3% | [12]; at 3.7 µM 14% | [12]; at 11.0 µM 51% | [13]; at 1.2 µM 27% | [13]; at 3.7 µM 36% | [13]; at 11.0 µM 67% | [14]; at 1.2 µM 51% | [14]; at 3.7 µM 67% | [16]; at 1.2 µM 54% | [16]; at 3.7 µM 67%
active: [1]; at 11.0 µM 71% | [1]; at 33.0 µM 89% | [1]; at 100.0 µM 98% | [2]; at 33.0 µM 83% | [2]; at 100.0 µM 98% | [3]; at 100.0 µM 79% | [4]; at 33.0 µM 82% | [4]; at 100.0 µM 98% | [5]; at 3.7 µM 71% | [5]; at 11.0 µM 79% | [5]; at 33.0 µM 89% | [5]; [18] 96% | [5]; at 50.0 µM 95.5% | [5]; at 100.0 µM 98% | [6]; at 11.0 µM 81% | [6]; at 33.0 µM 93% | [6]; [18] 97% | [6]; at 50.0 µM 97.9% | [6]; at 100.0 µM 99% | [7]; at 33.0 µM 91% | [7]; at 100.0 µM 98% | [8]; [18] 98% | [8]; at 50.0 µM 94.4% | [9]; at 100.0 µM 98% | [10]; [18] 92% | [10]; at 50.0 µM 83.9% | [11]; at 11.0 µM 78% | [11]; at 33.0 µM 92% | [11]; [18] 89% | [11]; at 50.0 µM 96.9% | [11]; at 100.0 µM 98% | [12]; at 33.0 µM 83% | [12]; at 100.0 µM 98% | [13]; at 33.0 µM 86% | [13]; at 100.0 µM 98% | [14]; at 11.0 µM 80% | [14]; at 33.0 µM 94% | [14]; at 100.0 µM 99% | [15]; [17] 76% | [15]; [18] 98% | [15]; at 50.0 µM 97.2% | [16]; at 11.0 µM 79% | [16]; at 33.0 µM 90% | [16]; at 100.0 µM 97%
